Records with an inconclusive call do not appear. A call without a number means that no potency is given here. Active and inactive are the calls of the source. Calls follow the shape of the dose curve; as a rule, active = well fitted cell-killing curve with a large enough effect in the repeat runs (not every such curve was filed as active); inconclusive = weak or mixed curves, or effect the other way; inactive = no such curve, though single readings can be large or run the other way.

This assay in a line: qHTS assay to identify small molecule antagonists of the farnesoid-X-receptor (FXR) signaling pathway - cell viability counter screen (AID 743221). Also: nearly all actives have a fitted effect of over 50% in size. To be noted: FXR-bla HEK293T viability, CellTiter-Glo luminescence, 16 h; series mostly up to 62.6 µM. The source says:
National Center for Advancing Translational Sciences [NCATS]
NIH Chemical Genomics Center [NCGC]
U.S. Environmental Protection Agency [EPA]
National Institutes of Environmental Health Sciences [NIEHS]
National Toxicology Program [NTP]
U.S. Food and Drug Administration [FDA]
The farnesoid-X-receptor (FXR), a nuclear hormone receptor, is highly expressed in liver, intestine, kidney and adrenal cortex. Natural ligands of FXR are the bile acids (Cholic acid, Chenodeoxy cholic acid etc). FXR is an important regulator of diverse metabolic pathways, including the bile acid homeostasis, lipid and glucose metabolisms. FXR regulates the expression of target genes by binding either as a monomer or as a heterodimer with the retinoid X receptor (RXR). Numerous studies have reported that FXR exerts protective function during cholestasis, diabetes, liver regeneration, and cancer. To identify compounds that inhibit FXR signaling, GeneBLAzer FXR-UAS-bla HEK 293T cell line (Invitrogen, Carlsbad, CA) containing a beta-lactamase reporter gene under the control of a UAS response element was used to screen the Tox21 10K compound library. The cytotoxicity of the Tox21 compound library against the FXR-bla cell line was tested in parallel by measuring the cell viability using CellTiter-Glo assay in the same wells.
Tox21 Assay Protocol Summary:
FXR-bla cells were dispensed at 5000 cells/5uL/well in 1536-well black wall/clear bottom plates using a Multidrop Combi (Thermo Fisher Scientific, Waltham, MA) dispenser. After the assay plates were incubated at 37 C and 5% CO2 for 5 h, 23 nL of compounds dissolved in DMSO, positive controls or DMSO only was transferred to the assay plate by a Pintool station (Kalypsys, San Diego, CA), followed by addition of 1 uL Chenodeoxycholic acid (50 uM, final concentration in the wells). The assay plates were incubated at 37C for 16 h. After 1 uL of LiveBLAzerTM B/G FRET substrate was added using a Bioraptr Flying Reagent Dispenser (FRD) workstation (Beckman Coulter, Indianapolis, IN), the plates were incubated at room temperature for 2 h, and fluorescence intensity was measured by an Envision plate reader (PerkinElmer, Shelton, CT). For cell viability readout that measures cytotoxicity, 4uL/well of CellTiter-Glo reagent was added into the assay plates using a Bioraptr FRD. After 30 min incubation at room temperature, the luminescence intensity in the plates was measured using a ViewLux plate reader (PerkinElmer).
Consider `Cc1cccc(N)c1`, for which the Potency result is “inactive”.

Regarding `C=C(C)C(=O)OCC(CC)CCCC` (stereo not given), the Potency entry was “inactive”.

On to `Cc1cccc(C)c1N`, for which the Potency entry is “inactive”.

For `Cc1cccc(N)c1C`, the Potency entry is “inactive”.

On to `CC[N+](=O)[O-]`, for which the Potency entry was “inactive”.

For the molecule `CNCC(O)c1ccc(O)cc1` (stereo not given), the Potency entry is “inactive”.

Consider `N#Cc1ccccn1`, for which the Potency entry is “inactive”.

As for `COc1nc(NC(C)C)nc(NC(C)C)n1`, the Potency result was “inactive”.

Regarding `CC(C)(C)C(=O)CCl`, the Potency entry is “inactive”.

Turning to `NNc1ccccc1`, the Potency result is “inactive”.

For `Cc1ccc(N=C=O)cc1N=C=O`, the Potency entry was “inactive”.

Regarding `CCCOC(=O)c1ccccc1C(=O)OCCC`, the Potency result was “inactive”.

For `O=[N+]([O-])c1ccc(Cl)c(Cl)c1`, the Potency entry was “inactive”.

Turning to `Nc1ccc([As](=O)(O)O)cc1`, the Potency result is “inactive”.

As to `Cc1cccc(C)c1NC(=O)CN1CCCC1=O`, the Potency result was “inactive”.

For `CCCCC(CC)C(=O)Cl` (stereo not given), the Potency result is “inactive”.

For the molecule `OCc1ccco1`, the Potency entry is “inactive”.

For the molecule `CNC(=O)Oc1cccc2ccccc12`, the Potency result is “inactive”.

As for `Nc1ncc([N+](=O)[O-])s1`, the Potency entry was “inactive”.

With `Oc1ccc(Cl)cc1`, the Potency entry was “inactive”.

For `CC12CC1(C)C(=O)N(c1cc(Cl)cc(Cl)c1)C2=O` (stereo not given), the Potency entry is “inactive”.

Turning to `O=C(O)c1cc(Oc2ccc(C(F)(F)F)cc2Cl)ccc1[N+](=O)[O-]`, the Potency entry was “inactive”.

On to `OC[C@@H](O)[C@H]1O[C@@H]2O[C@H](C(Cl)(Cl)Cl)O[C@@H]2[C@H]1O`, for which the Potency entry was “inactive”.

For `C[C@]12CC[C@H](O)CC1=CC[C@@H]1[C@@H]2CC[C@]2(C)C(=O)CC[C@@H]12`, the Potency result is “inactive”.

As to `O=[N+]([O-])c1cc([As](=O)(O)O)ccc1O`, the Potency result was “inactive”.

Consider `CN(C)CCC#N`, for which the Potency result is “inactive”.

Consider `O=C/C=C/c1ccccc1`, for which the Potency result is “inactive”.

Regarding `C=CC(=O)OCC(CC)CCCC` (stereo not given), the Potency entry was “inactive”.

Consider `Nc1cccc(Cl)c1`, for which the Potency result was “inactive”.

On to `COS(=O)(=O)OC`, for which the Potency entry is “inactive”.

As to `Cl[C@H]1OCCO[C@@H]1Cl`, the Potency result was “inactive”.

For the molecule `CNc1cnn(-c2cccc(C(F)(F)F)c2)c(=O)c1Cl`, the Potency result is “inactive”.

Regarding `OCC(O)CCl` (stereo not given), the Potency result was “inactive”.

In the case of `O=C(O)C(Br)Br`, the Potency result is “inactive”.

As to `CN(C)C(=O)Nc1cccc(C(F)(F)F)c1`, the Potency entry was “inactive”.

In the case of `Clc1cnc(Oc2ccc(Oc3ncc(Cl)cc3Cl)cc2)c(Cl)c1`, the Potency result was “inactive”.

As to `Sc1ccccc1`, the Potency result was “inactive”.

Turning to `CC(C)CCCCCCOC(=O)c1ccccc1C(=O)OCCCCCCC(C)C`, the Potency entry is “inactive”.

For the molecule `Nc1ccc(N)cc1`, the Potency result is “inactive”.

Consider `Cc1ccc(O)c(C)c1`, for which the Potency result is “inactive”.

Values taken from PubChem BioAssay (Tox21).
